Source: PubChem
uPA generation = qHTS for Inhibitors of Cell Surface uPA Generation. cell surface uPA generation assay, qHTS. Potency, µM (doses to about 38.3 µM), for the others: at the top dose activity change, negative = inhibition, most hits filed as inhibitors. 0.31% of 330,000 active. AID 540303, 2011; active = well fitted inhibition curve with a large enough effect; inconclusive = small, poorly fitted or top-dose-only effect; inactive = no such curve, though single readings can be large or run the other way; tested in mouse RAW 264.7 cells; also: potency is read from the fitted curve at half-maximal effect; % is scaled to controls: 0 for no effect and ±100 for the full control effect; nearly all actives have a fitted effect of over 55% in size
DT40 TDP1 no CPT = qHTS for Inhibitors of human tyrosyl-DNA phosphodiesterase 1 (TDP1): qHTS in cells in absence of CPT. AID 686978, 2013. Potency, µM (doses to about 46.2 µM), without a hit: top-dose activity change, negative = growth inhibition, hits mostly inhibitors. DT40 Tdp1-/- hTDP1 cells, no CPT, ATP luminescence, 48 h. 15% of 420,000 active; also: potency is read from the fitted curve at half-maximal effect; % is scaled to controls: 0 for no effect and ±100 for the full control effect; nearly all actives have a fitted effect of over 55% in size
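Stably hTDP1-transfected Tdp1-null chicken DT40 cells were treated with library compounds minus camptothecin and grown for at least 48 hr at 37 °C, after which cellular ATP was quantified by luminescence.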
TDP1 inh = qHTS Assay for Inhibitors of Tyrosyl-DNA Phosphodiesterase (TDP1); Potency, µM (top dose mostly 130 µM), for the others: at the highest dose activity change, negative = inhibition, most hits filed as inhibitors; 0.28% of 350,000 active; Tyrosyl-DNA phosphodiesterase 1 (Homo sapiens), Q9NUW8; recombinant TDP1, AlphaScreen DNA substrate cleavage; also: potency is read from the fitted curve at half-maximal effect; % is scaled to controls: 0 for no effect and ±100 for the full control effect; nearly all actives have a fitted effect of over 40% in size
Target sequence (Q9NUW8 whole entry, looked up): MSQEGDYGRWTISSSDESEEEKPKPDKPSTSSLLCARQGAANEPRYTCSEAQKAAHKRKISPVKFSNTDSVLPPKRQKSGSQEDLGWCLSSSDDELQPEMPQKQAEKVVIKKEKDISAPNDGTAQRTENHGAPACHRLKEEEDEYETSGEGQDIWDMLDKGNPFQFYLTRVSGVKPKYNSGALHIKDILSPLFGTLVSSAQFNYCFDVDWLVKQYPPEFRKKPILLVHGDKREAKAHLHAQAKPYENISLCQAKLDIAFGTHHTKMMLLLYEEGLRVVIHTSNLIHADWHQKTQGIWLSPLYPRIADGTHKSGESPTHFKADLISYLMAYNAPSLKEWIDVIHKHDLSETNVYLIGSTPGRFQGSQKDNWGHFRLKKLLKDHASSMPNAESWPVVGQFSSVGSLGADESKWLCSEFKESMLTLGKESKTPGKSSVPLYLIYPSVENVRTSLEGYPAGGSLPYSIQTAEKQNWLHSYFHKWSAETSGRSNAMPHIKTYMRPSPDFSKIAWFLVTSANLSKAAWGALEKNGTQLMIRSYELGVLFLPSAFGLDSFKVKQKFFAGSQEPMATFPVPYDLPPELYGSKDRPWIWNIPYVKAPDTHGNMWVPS
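Signal: AlphaScreen proximity between streptavidin donor and anti-FITC acceptor beads on intact substrate. Reaction: Tdp1 1 nM, substrate 15 nM final, 5 min RT after 15 min compound preincubation.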
TDP1 cell CPT = qHTS for Inhibitors of human tyrosyl-DNA phosphodiesterase 1 (TDP1): qHTS in cells in presence of CPT; chicken DT40 Tdp1-/-;hTDP1 cells + 20 nM CPT, ATP luminescence, 48 h; Potency, µM (doses to about 46.2 µM), for inactives: at the highest dose activity change, negative = growth inhibition, hits mostly inhibitors; 12% of 420,000 active; also: potency is read from the fitted curve at half-maximal effect; % is scaled to controls: 0 for no effect and ±100 for the full control effect; nearly all actives have a fitted effect of over 55% in size
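Chicken DT40 Tdp1-/- cells stably complemented with human TDP1 were seeded at 400 cells/well in medium containing 20 nM camptothecin, exposed to pin-transferred compounds, and grown at 37 °C for at least 48 hr. Viability was read as ATP luminescence.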
miR-21 reporter = qHTS Assay for Modulators of miRNAs and/orActivators of miR-21 | HeLa miR-21 FLuc reporter, luciferase, 48 h | Potency, µM (top dose mostly 38.3 µM), without a hit: at the highest dose activity change, positive = activation, most hits filed as activators | 340,000 tested, under 10 active;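 also: % of control where 0% means no effect; miR-21 action dims this reporter so a rising signal means less miR-21 action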
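HeLa miR-21-FLuc reporter line, endogenous miR-21; 2000 cells/well in DMEM/10% FBS; compound titration up to ~40uM final, 48 h, 37 degree Celsius; luciferase detection reagent, 15 min lysis, CCD luminescence.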
Starred values were filed as active, the others as inactive; u = inconclusive; x = no result shown. An excerpt weighted towards active compounds, which were near 16% of everything screened. Unless noted, calls follow the shape of the dose curve; as a rule, active = well fitted curve in the direction sought with a large enough effect; inconclusive = small, poorly fitted or top-dose-only effect, or another doubt; inactive = no such curve, though single readings can be large; an effect the other way counts as inactive or inconclusive.

SMILES | uPA generation | DT40 TDP1 no CPT | TDP1 inh | TDP1 cell CPT | miR-21 reporter
O=C(N/N=C/c1ccc([N+](=O)[O-])o1)c1cn(-c2ccccc2)nc1-c1ccc(Cl)cc1 | 19% | u | -5% | u | -2%
O=C(OCc1c(-c2ccccc2)ncc2ccccc12)c1ccccc1C(F)(F)F | -10% | u | -2% | 1µM* | x
O=c1cc(NCc2ccco2)c2ccccc2o1 | -4% | -26% | 0% | -24% | -11%
CS(=O)(=O)N(Cc1ccc(Cl)cc1)c1ccc(C(=O)NCc2ccccn2)cc1 | 1% | -13% | 2% | -21% | 22%
Cc1noc(C)c1S(=O)(=O)NCCc1csc2nc(-c3ccc(F)cc3)nn12 | x | 23µM* | 5% | 18µM* | 8%
COc1ccc(C(=O)Nc2ccccc2Cc2ccccc2)c(OC)c1 | -3% | u | 0% | 18µM* | -27%
Cc1nnc(SCC(=O)N/N=C/c2cc(Cl)c(O)c(Cl)c2)s1 | -2% | -5% | -14% | -1% | -4%
Cc1sc(NC(=O)c2ccco2)c(C(c2cccnc2)N2CCN(C)CC2)c1C (centres undefined) | 3% | 12µM* | 5% | 21µM* | 0%
Cn1cc(CCCC(=O)NCc2cccc(Br)c2)c2ccccc21 | x | 18µM* | 1% | u | 4%
CC/C(=N\NC(N)=O)c1ccc(OC)c(OC)c1 | -9% | -4% | -2% | 12% | -16%
Cc1cc(NC(=O)c2ccc(Cl)cc2)cc(C)c1OCC(=O)N1CCOCC1 | 4µM* | -6% | 0% | 7% | -20%
Cc1ccc(S(=O)(=O)N(CC(=O)NN=C2CCN(C)CC2)c2ccc(C(C)C)cc2)cc1 | 1% | 0% | 3% | 2% | 3%
CCOC(=O)C1CCN(Cc2cccc(OC)c2)CC1 | 1% | -9% | -8% | -12% | -1%
CCOc1ccc(NC(=O)c2cnn3c2NC(C)=C(C(=O)Nc2ccc(Cl)cc2)C3c2ccc(OC)c(OC)c2)cc1 (centres undefined) | x | 10µM* | 0% | 23µM* | 0%
CCN1CCN(C(=O)c2ccc3c(c2)N(Cc2ccc(Cl)cc2)C(=O)c2ccccc2S3=O)CC1 (centres undefined) | x | u | 7% | u | 0%
O=C(CSc1nnc(CNc2ccccc2)o1)N1CCCc2ccccc21 | 2% | -30% | 2% | 3% | 2%
Cc1c(NC(=O)CN2C(=O)C(=O)c3ccccc32)c(=O)n(-c2ccccc2)n1C | 3% | -2% | 2% | 9% | 2%
O=C(N1CCN(c2ccccc2F)CC1)C12CC3CC(CC(C3)C1)C2 | 6% | u | -8% | u | -7%
CC(C)NC(=O)C1CCN(C2CCN(Cc3nc4ccccc4s3)CC2)CC1 | 2% | 1% | 0% | 1% | 2%
CC1=C(C(=O)N(C(C)C)C(C)C)CC(CC(=O)NCc2cccc3ccccc23)C(=O)N1Cc1ccccc1 (centres undefined) | x | 15µM* | x | u | x
COC(=O)c1cccc(NC(=S)Nc2ccc(Cl)c(Cl)c2)c1 | 4% | 26µM* | 2% | -2% | 16%
COCCCNC(=S)N/N=C/c1ccccc1O | -15% | 0.58µM* | 9% | 2.6µM* | -28%
CCC(C)N(NC(C)=O)c1nc(Cl)nc(NC(C)(C)C)n1 (centres undefined) | -3% | -9% | 4% | -12% | 0%
C=CCn1c(COc2ccccc2)nnc1SC(C)C(=O)N/N=C/c1cc(Cl)ccc1O (centres undefined) | -9% | 21µM* | 9% | u | 19%
O=C(CCCCCn1c(=S)[nH]c2ccc(N3CCOCC3)cc2c1=O)NC1CCN(Cc2ccccc2)CC1 | -1% | 23µM* | 6% | 16µM* | 1%
